# Laboratory results taken from PubChem BioAssay (NCI).
# This is part of a sample that, as a whole, favours compounds with a hit. Of some 79,000 tested, about 15% had one in any assay. A number with no mark means an inactive call. Activity calls are given as the source filed them. No stated cut-off is given here; in the data, active means growth inhibition above about 70%; inactive means the rest.
# Experiments:
# [1] = NCI Yeast Anticancer Drug Screen. Data for the rad50 strain (AID 155);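 further: 0% = growth of vehicle-only cultures of the same strain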; conditions: S. cerevisiae rad50 strain growth inhibition; at 50.0 µM; stronger effect = higher value
# In short: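 Relative growth inhibition (compound vs vehicle) was measured in yeast with a defined repair-gene alteration.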
# [2] = NCI Yeast Anticancer Drug Screen. Data for the mec2-1 strain (AID 157); conditions: S. cerevisiae mec2-1 strain, at 50.0 µM, stronger effect = higher value
# In short: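 Growth inhibition is read against vehicle-treated controls after compound exposure of the mec2-1 yeast strain, which is defective in DNA damage repair or cell cycle control.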
# [3] = NCI Yeast Anticancer Drug Screen. Data for the sgs1 mgt1 strain (AID 161);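 further: 0% = growth of cultures given vehicle only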; conditions: S. cerevisiae sgs1 mgt1 strain, at 50.0 µM, stronger effect = higher value
# In short: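 Yeast cells carrying a defined DNA-repair defect were exposed to test compounds. Growth inhibition was measured relative to vehicle-treated controls.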
# [4] = NCI Yeast Anticancer Drug Screen. Data for the cln2 rad14 strain (AID 165);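 further: 0% = growth equal to vehicle treated cultures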; conditions: S. cerevisiae cln2 rad14 strain, at 50.0 µM, stronger effect = higher value
# In short: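 Growth inhibition, relative to vehicle-treated controls, is the read-out. The test organism is a yeast strain with defined genetic alterations, cln2 rad14.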
# [5] = NCI Yeast Anticancer Drug Screen. Data for the bub3 strain (AID 167); conditions: S. cerevisiae bub3 mutant strain, at 50.0 µM, stronger effect = higher value
# In short: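 Screening used yeast with an engineered genetic alteration affecting cell cycle control. Compound-exposed cultures were compared with vehicle cultures, and reduced growth was taken as inhibition.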
# [6] = NCI Yeast Anticancer Drug Screen. Data for the mlh1 rad18 strain (AID 175); conditions: S. cerevisiae mlh1 rad18 strain growth inhibition; at 50.0 µM; stronger effect = higher value
# In short: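 Cells of a genetically altered yeast strain, deficient in DNA damage repair, were treated with compound. Their growth was then compared with that of vehicle-treated cultures to give inhibition.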
Compound,growth inhibition [1],growth inhibition [2],growth inhibition [3],growth inhibition [4],growth inhibition [5],growth inhibition [6]
Cc1c(Cl)cccc1NC(=O)C1CC(Br)C(Br)CC1C(=O)O (stereo not given),1.5%,6.7%,1.5%,-48.5%,9.35%,31.3%
O=C(O)CNC(=O)c1ccc2cc(C(=O)N3CC(CCl)c4ccc([N+](=O)[O-])cc43)[nH]c2c1 (stereo not given),-6.45%,-4%,-3.95%,-0.1%,-34.3%,-35%
CCOC(=O)c1nc2c(C)nc(N)nc2[nH]c1=O,-0.35%,-1.2%,-12%,-32.1%,-5.6%,-3.1%
O=C(O)c1cc(O)c(C(=O)O)cc1O,-3.2%,-9.15%,-18.6%,-15.2%,-3.25%,0.3%
O=C(CCN1CCCC1)Nc1ccc2sc3ccccc3c(=O)c2n1,38.5%,-61.8%,8.75%,9.7%,16.6%,10.6%
COc1ccc(N=N/C(=N/NC(=O)c2ccccc2)c2ccc(N(CCC#N)CCC#N)cc2C)cc1,-4.35%,-13.5%,-22.8%,-7.2%,-23.1%,-44.5%
N#Cc1cc(C#N)c(N)nc1N,14.1%,6.35%,1.8%,13.4%,-1.25%,-5.7%
CCCCCCCCCCCCCCCC/C(=C\c1ccc2ccccc2c1)[N+](=O)[O-],-29.2%,-10.7%,-24.6%,-38.3%,-1.75%,-10%
CCOc1ccccc1NC(=O)CC(C)=O,14.3%,20.6%,22.2%,1.9%,33.3%,10.4%
COc1nc2c(c(O)c(C)c(=O)n2OC2OC(COC(C)=O)C(OC(C)=O)C(OC(C)=O)C2OC(C)=O)c(=O)n1C (stereo not given),-2.1%,-15.8%,7.95%,-7.75%,0.45%,2.3%
COC(=O)NCCCCl,5.25%,-10.7%,3.5%,-14.2%,-0.3%,3.15%
Nc1ccccc1SC1CC(=O)N(c2cccc(Cl)c2)C1=O (stereo not given),-10.6%,-25.4%,-4.7%,-7.3%,-1.05%,-25.1%
Cc1ccccc1C(=O)OC1CCCCC1,9.2%,-13.1%,-9.65%,-39.5%,9.8%,5.7%
Oc1ccccc1C=Nc1ccc(I)cc1.Oc1ccccc1C=Nc1ccc(I)cc1.[Co],15.8%,23.1%,18.6%,9.45%,17.6%,36.8%
COc1ccc2c3c([nH]c2c1)[C@H]1C[C@H]2[C@H](C[C@@H](O)[C@H](OC)[C@H]2C(=O)O)CN1CC3,26.3%,21%,-18.9%,1.85%,23.6%,30.4%
O=C(Cc1ccccc1CC(=O)Oc1ccccc1)Oc1ccccc1,9.1%,-3.9%,10.8%,5.2%,18.9%,5.75%
CCOc1c(N=Nc2ccccc2OC)c(-c2ccccc2)nn1C(=S)S,33.4%,42%,24.8%,5.75%,66.7%,18.9%
OCc1ccc(CO)o1,17.8%,15.7%,-16.4%,-1.55%,24.1%,5.4%
CC[O-].CC[O-].O=C([CH-]C(=O)c1ccccc1)CCCCCCC(=O)[CH-]C(=O)c1ccccc1.[Ti+4],-39.5%,-13.7%,-33.5%,-4.7%,4.95%,-17.7%
CCOC(=O)C(Cc1ccccc1C)(NC(C)=O)C(=O)OCC,6.65%,-0.25%,7.35%,4.1%,1.4%,-11.2%

Compound,growth inhibition [1],growth inhibition [2],growth inhibition [3],growth inhibition [4],growth inhibition [5],growth inhibition [6]
CCCCc1c[nH]c(=O)[nH]c1=O,4.55%,5.05%,-8.4%,-34.6%,-12.6%,5.7%
Cc1ccc(S(=O)(=O)N/N=C2\CCC3CC3CC\C2=N/NS(=O)(=O)c2ccc(C)cc2)cc1 (stereo not given),-0.85%,-4.4%,0.6%,-9.1%,-2.7%,-5.75%
C[C@]12CCC(=O)C=C1CC[C@@H]1[C@@H]2C(=O)C[C@@]2(C)[C@H]1CC[C@]2(O)C(=O)C=O,-5%,-1.4%,13.8%,16.9%,-10.8%,2.45%
COc1cccc2c1CC/C(=C\c1ccccn1)C2=O,98.5% (active),99.1% (active),98.9% (active),97.8% (active),98.8% (active),99.2% (active)
c1ccc(C[S][Sn]([c]2ccccc2)([c]2ccccc2)[c]2ccccc2)cc1,97.5% (active),96.2% (active),97% (active),94.4% (active),97% (active),93% (active)
O=C(Nc1nc2ncn(CCNCCn3cnc4nc(NC(=O)c5ccccc5)[nH]c(=O)c43)c2c(=O)[nH]1)c1ccccc1,-10.2%,14.1%,17.5%,25.9%,16.8%,17%
NC1=NN(c2ccccc2)C(=O)/C1=C\n1c(=S)[nH]c2ccccc21,-22.4%,-19.9%,-39.6%,-16.3%,-25.4%,-26.6%
CN(C)C(=S)Oc1ccc([N+](C)(C)C)cc1,-3.7%,3.55%,2.5%,-4.6%,3.15%,-1%
O=C(NC(=O)c1ccccc1Cl)Nc1ccc(C(O)(C(F)(F)F)C(F)(F)F)cc1,53.8%,53.5%,58.4%,68.7%,34.3%,61.5%
COC(=O)NC(S(=O)(=O)O)S(=O)(=O)O,6.2%,11.6%,0.85%,2.65%,16.5%,1.7%
CC(=O)OC12CC(C)C3(O)C4C=C(C)C(=O)[C@@]4(O)CC(CO)=C[C@H]3C1C2(C)C (stereo not given in full),-4.3%,-6.15%,9.95%,5.35%,6.8%,2.05%
Nc1[nH]n(-c2ccccc2)c(=O)c1/C=N/C(=S)NC1CCCCC1,-79%,-43.7%,-61%,-63.2%,-47.8%,-67.9%
CNc1ncnc2c1cnn2-c1ccc(Cl)cc1,-15.8%,-6.85%,-6.75%,-37.4%,0.3%,4.25%
N#C/C(=C1/Sc2c(nc[nH]c2=O)N1c1ccccc1)c1nc2ccccc2[nH]1,-34.6%,-14.4%,-51.9%,-8.1%,-40%,-41.9%
CN=[N+]([O-])c1ccccc1,1.75%,17.9%,4.35%,15.2%,10.9%,1.6%
COC(=O)C1(OC(=O)Sc2ccccc2)CCN(C)CC1,-19.8%,-5.95%,-7.15%,15.4%,-7.55%,-25.1%
Cc1cccc(-c2nc(-c3cnccn3)n(Cc3ccccc3)n2)c1,-67.5%,-46.9%,-62%,-39.6%,-51.1%,-61.2%
NC(=O)Cn1c(=O)[nH]c(=O)c2[nH]cnc21,-16.9%,-2.1%,-10.3%,5.4%,-0.4%,6.85%
C/C(=N/S(=O)(=O)c1ccc(C)c(C)c1)OC(C)C,2.6%,6.9%,7.95%,-55.1%,13.1%,-1.2%
CC1(C)N=C(C(N)=O)c2[nH]cnc2N1,-2.55%,4.35%,12.8%,13.3%,11.3%,-51.2%
